Source: PubChem (Broad Institute)
Rows were chosen to be rich in hits. Some 3% of all compounds tested hit in one or more screens of this group.
MITF TRPM1 HTS – activators of MITF-driven TRPM1 promoter activity in SK-MEL-5 cells. AID 588334. SK-MEL-5 TRPM1-promoter luciferase, 24 h; % of positive control, neutral wells = 0. 0.75% of 300,000 active. activation, % at 12.5 µM;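 active = mean activation of at least 80% with every replicate also reaching 80%; inconclusive = mean reaches 80% but some replicate falls short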;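 also: 0% = neutral control wells and 100% = parthenolide positive control wells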
esBAF inh – inhibitors of esBAF chromatin remodeling in mouse ES cells. 2% of 350,000 active. reporter increase, % at 12.5 µM. Bmi1-luciferase knock-in reporter, 24 h; 100% = twice the neutral-well signal. AID 602393; in the data active = activation above about 40%; inconclusive = no clear call, values can overlap the other calls;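 also: 0% = median of the plate's neutral control wells and 100% = double that signal; a rise in the Bmi1 reporter signal indicates esBAF inhibition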
Statin myotox sup – protects C2C12 myotubes from simvastatin toxicity | rescue of ATP level, % at 7.49 µM | ATP luminescence, 48 h; scaled: DMSO 0, geranylgeraniol control 100 | 0.78% of 330,000 active | AID 602340;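 active = mean ATP rescue above about 67%, or every replicate alone reaching that limit, limit read from the data, passing the limit was not always enough; inconclusive = no clear call, values can overlap the other calls; inactive = mean under the limit and some replicate under it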;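 also: myotubes were challenged with 10 µM simvastatin during compound exposure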
Wnt bcat act – activators of Wnt/beta-catenin signaling; Wnt/beta-catenin reporter cell assay, activator, plate reader; activation, % at 9.35 µM; 1.2% of 300,000 active; AID 743398; in the data active = activation above about 30%, passing the limit was not always enough; inconclusive = no clear call, values can overlap the other calls;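 also: 0% = neutral control wells and 100% = positive control wells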
An asterisk follows results filed as active; u = inconclusive; x = no result given.

SMILES	MITF TRPM1 HTS	esBAF inh	Statin myotox sup	Wnt bcat act
Cc1noc(C)c1S(=O)(=O)N(C)C[C@@H]1Oc2c(cccc2N(C)C)C(=O)N([C@H](C)CO)C[C@@H]1C	x	1	-9	x
O=C(C[C@@H]1CC[C@@H]2[C@H](COC[C@@H](O)CN2C(=O)Nc2ccccc2)O1)NC1Cc2ccccc2C1	x	4	-5	x
CCCn1cnc2c(SCc3ccccc3F)nc(N)nc21	61	53*	-1	-1
O=C(C/C=N/OCc1ccc(Cl)cc1)c1cnc(-c2ccccc2)s1	x	4	-2	-1
Fc1ccccc1CSc1nnc(-c2ccccc2)o1	103*	31	10	68*
COc1cc(CC(=O)O)c(C(C)=O)cc1OC	-12	48*	6	x
Cc1ccc(-c2noc(CSc3ccccc3)n2)cc1	102*	0	6	52*
Cc1cc(C)c(C#N)c(SCc2nnc(-c3ccccc3[N+](=O)[O-])o2)n1	15	23	-5	75*
COc1ccc(NC(=O)N(C)C[C@@H]2Oc3ccc(NC(=O)Nc4ccc(C(F)(F)F)cc4)cc3C(=O)N([C@@H](C)CO)C[C@@H]2C)cc1	x	-1	27	x
Cc1cccc(OCCNc2cc(N3CCN(C)CC3)ccc2[N+](=O)[O-])c1	6	x	x	x
Cc1noc(C)c1NC(=O)Nc1ccc2c(c1)C(=O)N([C@H](C)CO)C[C@@H](C)[C@@H](CN(C)Cc1ccc(C(F)(F)F)cc1)OCCCC[C@H](C)O2	x	2	x	x
O=C(c1ccc2c(c1)OCO2)N1CCc2ccccc2C1	49	45*	-3	23
CC(C)[C@H]1COCCS(=O)(=O)N1Cc1ccc(Cl)cc1	9	-8	-3	-2
COc1ccc(C(=O)N2CCN(C(=O)c3ccco3)CC2)cc1OC	-19	-8	6	x
C[C@@H]1CN([C@@H](C)CO)C(=O)Cc2cc(NC(=O)Nc3ccc4c(c3)OCO4)ccc2O[C@H]1CN(C)Cc1ccc(C(=O)Nc2ccccc2N)cc1	x	-4	-5	x
CCOC(=O)C1CCN(S(=O)(=O)c2nc3nc(C)cc(C)n3n2)CC1	9	-2	104*	x
C[C@@H]1CCCCO[C@@H](CN(C)Cc2ccc3c(c2)OCO3)[C@H](C)CN([C@H](C)CO)C(=O)c2cc(NS(C)(=O)=O)ccc2O1	x	-8	-41	x
COc1cc(NC(=O)CN(C)S(=O)(=O)c2ccc3c(c2)CC(C)N3C(C)=O)cc(OC)c1OC (centres undefined)	-7	-6	109*	-1
C(=C\c1ccccc1)/C=N/Nc1nc2ccccc2[nH]1	26	x	x	90*
C[C@@H]1CN([C@H](C)CO)C(=O)Cc2cc(NC(=O)Nc3cccc4ccccc34)ccc2O[C@H]1CN(C)CC1CCCCC1	x	3	75*	x
Cc1noc(C)c1NC(=O)N(C)C[C@@H]1Oc2ccc(NS(=O)(=O)c3c(C)noc3C)cc2C(=O)N([C@@H](C)CO)C[C@H]1C	x	8	x	x
C[C@@H]1CN([C@@H](C)CO)C(=O)c2cc(NC(=O)Nc3cccc4ccccc34)ccc2O[C@H]1CN(C)Cc1ccc(C(F)(F)F)cc1	x	-2	x	x
Oc1cccc(N2Cc3ccccc3C2)c1	13	21	3	x
C[C@@H]1CN([C@H](C)CO)C(=O)Cc2cc(NC(=O)Cc3cn(C)c4ccccc34)ccc2O[C@@H]1CN(C)S(=O)(=O)c1ccc(Cl)cc1	x	5	48	x
C[C@@H]1CN([C@@H](C)CO)C(=O)CCCn2cc(nn2)CO[C@@H]1CN(C)Cc1cccc(C(=O)O)c1	x	-2	-12	x
SMILES	MITF TRPM1 HTS	esBAF inh	Statin myotox sup	Wnt bcat act
C[C@@H]1CN([C@@H](C)CO)C(=O)c2cc(C#Cc3ccccc3)cnc2O[C@@H]1CN(C)C(=O)CN(C)C	x	-1	0	x
Cc1[nH]c2ccccc2c1C(=O)COC(=O)C1CC(=O)N(Cc2ccccc2)C1 (centres undefined)	-2	-2	-8	x
O=C(Nc1ccccc1C(=O)NCc1ccco1)c1ccccc1	-9	3	12	x
COc1ccc(/C=C2\SC(=O)N(CCNC(=O)CCS(=O)(=O)c3ccc(C)cc3)C2=O)cc1	55	x	x	33*
C(=N\Nc1nc2ccccc2[nH]1)/C1CCCCC1	22	x	x	-2
O=C(Nc1ccccc1)Nc1nnc(-c2ccccc2)s1	x	51*	-5	33*
CC(C)OC(=O)Cc1nc2sc(-c3ccccc3)cc2c(=O)[nH]1	x	49*	6	12
CC1CCN(C(=O)c2cc(F)c(F)cc2Cl)CC1	x	-9	135*	0
Cc1nc(C)c(-c2csc(Nc3ccc(Cl)cn3)n2)s1	x	60*	-32	0
Cc1ccc(-c2nn(-c3ccccc3)cc2/C=N/O)cc1	92*	14	1	3
CN(C(=O)/C=C/c1ccccc1)C1CCCCC1	x	x	x	48*
Cc1cccc(-c2nnc(-c3cccc4ccccc34)o2)c1	13	39	-3	51*
Cc1ccc(S(=O)(=O)NCC[C@@H]2CC[C@H](NC(=O)NC(C)C)[C@H](CO)O2)cc1	x	-5	1	x
CCN1C(=O)CC(N2CCN(c3ccc(C(=O)c4ccccc4)cc3)CC2)C1=O (centres undefined)	48	55*	-5	-1
COC(=O)c1ccccc1OCCCOc1ccc(C=O)cc1OC	44	70*	-103	x
O=C(NCCc1ccccc1)c1c[nH]c2c(F)cccc2c1=O	x	38	3	4
COc1ccc(NC(=O)N(C)C[C@H]2Oc3ccc(NS(=O)(=O)c4ccc(OC)cc4)cc3CC(=O)N([C@H](C)CO)C[C@@H]2C)cc1	x	8	5	x
O=C(CN(C(=O)Cn1nnc(-c2ccc(F)cc2)n1)c1ccc(F)c(Cl)c1)NCC1CCCO1 (centres undefined)	9	x	x	41*
CCS(=O)(=O)Nc1ccc2c(c1)C(=O)N(C)C[C@@H](OC)[C@@H](C)CN(CC1CCCC1)[C@H](C)CO2	x	-2	11	x
Cc1ccc(S(=O)(=O)N(C)C[C@H]2Oc3c(NC(=O)c4ccncc4)cccc3C(=O)N([C@@H](C)CO)C[C@H]2C)cc1	x	0	43	x
COc1cc(CNc2ccc3[nH]c(=O)[nH]c3c2)ccc1OCc1ccc(C)cc1	68	55*	1	44*
CNC(=O)CSc1ncnc2c1cnn2-c1ccccc1	32	x	x	0
COc1ccc(-c2nnc(SC(C)C(=O)Nc3cccc(Cl)c3)o2)cc1 (centres undefined)	87*	40	-15	39*
COc1ccc(S(=O)(=O)N(C)C[C@H]2OCCCC[C@@H](C)Oc3ccc(NS(=O)(=O)c4ccc(F)cc4)cc3C(=O)N([C@@H](C)CO)C[C@H]2C)cc1	x	0	13	x
Cc1ccc(S(=O)(=O)Nc2ccc3c(c2)C(=O)N([C@H](C)CO)C[C@@H](C)[C@H](CN(C)C(=O)Nc2c(C)noc2C)OCCCC[C@@H](C)O3)cc1	x	2	x	x
SMILES	MITF TRPM1 HTS	esBAF inh	Statin myotox sup	Wnt bcat act
O=C(Nc1ccc(F)c(F)c1)c1ccc2c(c1)OCO2	85*	58*	-15	x
O=C(N[C@@H]1CC[C@H](CCn2cc(C3(O)CCCC3)nn2)O[C@H]1CO)C1CCCCC1	x	3	2	x
OC(c1ccc(F)c(F)c1)c1nc(-c2ccccc2)cs1 (centres undefined)	x	-2	1	4
O=C(C[C@H]1CC[C@@H](NC(=O)c2ccccn2)[C@@H](CO)O1)NCc1cccc(F)c1	x	2	4	x
COc1cccc(C(=O)Nc2ccc(NC(=O)C3CCCCC3)nc2)c1	9	-5	-40	0
Cc1ccc(NC(=O)C(=O)NCCCN2CCCC2=O)cc1	56	x	x	43*
CCCc1nnc(-c2ccc(OC)cc2)o1	18	x	x	0
Cc1cc(C(=O)Nc2ccc3c(c2)CCC3)ccc1[N+](=O)[O-]	x	x	x	51*
